The target in experiment [1] is Paired box protein Pax-6 (Homo sapiens) (UniProt P26367). The experiment can be described thus: ATG_Pax6_CIS: Attagene CIS-FACTORIAL HepG2 Assay for human Paired Box 6 (PAX6) (AID 2282956). The following applies: HepG2 CIS-FACTORIAL PAX6 reporter transcription, RNA readout; actives raise or lower the signal. The method, boiled down: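 Values derive from bidirectional curve fitting of reporter mRNA signal relative to DMSO. HepG2 cells bearing transfected cis-regulated MRTUs were exposed for 24 h; transcripts were read by RT-PCR and capillary electrophoresis.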

The nature of experiment [2]: ATG_PXRE_CIS: Attagene CIS-FACTORIAL HepG2 Assay for human Pregnane X Receptor Element (PXRE) (AID 2282957). The following applies: HepG2 Attagene CIS-FACTORIAL PXRE reporter, mRNA; actives raise or lower the signal. In a few lines:
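Using HepG2 transfected with multiple reporter transcription units, endogenous factor-driven transcription was scored as reporter mRNA after 24 h exposure.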

Experiment [3] is described as follows: ATG_RORE_CIS: Attagene CIS-FACTORIAL HepG2 Assay for human RAR-related Orphan Receptor Element (RORE) (AID 2282959). The following applies: HepG2 Attagene cis-factorial RORE reporter, mRNA; actives raise or lower the signal. The method, boiled down:
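A 24-hour exposure of transfected HepG2 hepatoma cells precedes RNA isolation and reporter RT-PCR. Labeled products are digested with HpaI and resolved by capillary electrophoresis, with gain or loss of signal scored relative to DMSO.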

Experiment [4] can be described thus: ATG_Sox_CIS: Attagene CIS-FACTORIAL HepG2 Assay for human SRY-box transcription factor (SOX) (AID 2282960). Particulars: HepG2 Attagene cis-factorial SOX reporter, mRNA; actives raise or lower the signal. The method, boiled down: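 HepG2, cis reporter units, 24 h exposure. Reporter mRNA: RT-PCR → FAM labelling → HpaI → CE fluorescence. Bidirectional fit vs DMSO.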

Experiment [5] deals with Transcription factor Sp1 (Homo sapiens) (UniProt P08047). The experiment can be described thus: ATG_Sp1_CIS: Attagene CIS-FACTORIAL HepG2 Assay for human Specificity Protein 1 (Sp1) (AID 2282961). The following applies: HepG2 Sp1 cis-reporter transcription, actives raise or lower the signal. In a few lines: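 Liver-derived HepG2 cells, cis-element reporter library, 24 h treatment; RNA isolated, cDNA amplified with reporter-specific primers, FAM-labeled fragments sized on capillary analyzer. DMSO baseline, bidirectional curve fit.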

The nature of experiment [6]: ATG_SREBP_CIS: Attagene CIS-FACTORIAL HepG2 Assay for human Sterol Regulatory Element Binding (SREBP) (AID 2282962). Particulars: HepG2 Attagene cis-factorial SREBP reporter, mRNA; actives raise or lower the signal. The method, boiled down: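 Values derive from bidirectional curve fitting with DMSO as baseline. The underlying measurement is reporter mRNA from cis-element-regulated units in transiently transfected HepG2, quantified by RT-PCR and capillary electrophoresis after 24 h exposure.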

Experiment [7] addresses Signal transducer and activator of transcription 3 (Homo sapiens) (UniProt P40763). The experiment is described as follows: ATG_STAT3_CIS: Attagene CIS-FACTORIAL HepG2 Assay for human Signal Transducer and Activator of Transcription 3 (STAT3) (AID 2282963). Particulars: HepG2, Attagene cis-factorial STAT3 reporter transcription; actives raise or lower the signal. The method, boiled down: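 Cis-factorial format: endogenous transcription factors in HepG2 drive transfected reporter units. After 24 h treatment, reporter RNA was reverse-transcribed, amplified, FAM-labelled and HpaI-digested before CE analysis; activity scored in both directions against DMSO.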

Experiment [8] can be described thus: ATG_TA_CIS: Attagene CIS-FACTORIAL HepG2 Assay for human TA Basal Promoter (AID 2282964). The following applies: HepG2 Attagene CIS-factorial TA basal promoter reporter; actives raise or lower the signal. In a few lines:
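Background internal-marker endpoint from a 52-component HepG2 cis-reporter panel. Cells treated 24 h; reporter transcripts quantified via RT-PCR and CE fluorescence against DMSO baseline.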

A short description of experiment [9]: ATG_TCF_b_cat_CIS: Attagene CIS-FACTORIAL HepG2 Assay for human T-Cell-Factor with beta-catenin (TCF/b-cat) (AID 2282965). Particulars: HepG2 TCF/beta-catenin cis-reporter transcription, actives raise or lower the signal. The method, boiled down:
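Endogenous transcription factor activity is captured through cis-promoter reporter constructs transiently introduced into human HepG2 liver cells. Induced reporter mRNA is measured after 24 h and fitted bidirectionally relative to DMSO.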

The nature of experiment [10]: ATG_TAL_CIS: Attagene CIS-FACTORIAL HepG2 Assay for human TAL Basal Promoter (AID 2282966).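 Further: background control endpoint measuring basal TAL promoter reporter mRNA not a specific factor.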 The following applies: HepG2 Attagene cis-factorial TAL promoter reporter; actives raise or lower the signal. The method, boiled down:
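After 24 hours of chemical exposure, transfected HepG2 cells yielded RNA that was converted to 6-FAM-labelled, HpaI-digested reporter fragments for capillary electrophoresis. Values derive from bidirectional fitting against DMSO controls.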

Experiment [11] can be described thus: ATG_TGFb_CIS: Attagene CIS-FACTORIAL HepG2 Assay for human Transforming Growth Factor (TGF) (AID 2282967). Particulars: HepG2 Attagene CIS TGFb reporter, mRNA transcription; actives raise or lower the signal. In a few lines: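 Liver HepG2 line, cis-factorial reporter panel, 24 h dosing. Quantitation: RT-PCR products labeled with 6-FAM, cut with HpaI, resolved by capillary electrophoresis; DMSO-referenced bidirectional analysis.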

The target in experiment [12] is Nuclear receptor subfamily 1 group I member 3 (Homo sapiens) (UniProt Q14994). The experiment is described as follows: ATG_CAR_TRANS: Attagene TRANS-FACTORIAL HepG2 Assay for human Constitutive Androstane Receptor (CAR) (AID 2282969; active means hit-call score of the fitted dose curve at least 0.9, where 1 is the maximum;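 further: activators raise reporter mRNA above DMSO so AC50 marks induction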). Particulars: HepG2 Attagene TRANS-FACTORIAL CAR reporter. In a few lines:
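Signal is reporter mRNA induction relative to DMSO, measured 24 h after dosing by RT-PCR with fluorescent primer extension and capillary electrophoresis. Human HepG2 liver cells carried transiently transfected chimeric NR-Gal4/GAL4-UAS reporter constructs.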

Experiment [13] concerns the target Estrogen receptor (Homo sapiens) (UniProt P03372). The experiment can be described thus: ATG_ERa_TRANS: Attagene TRANS-FACTORIAL HepG2 Assay for human Estrogen Receptor alpha (ERa) (AID 2282970; active means hit-call score of the fitted dose curve at least 0.9, where 1 is the maximum). The following applies: HepG2 Attagene TRANS ERa GAL4 reporter, mRNA. In a few lines:
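Liver-derived HepG2 cells expressing chimeric nuclear receptor-Gal4 proteins from transient transfection were exposed for 24 hours. Gain of reporter mRNA signal versus DMSO, read by capillary electrophoresis of FAM-labelled PCR products, was recorded.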

Experiment [14] addresses X-box-binding protein 1 (Homo sapiens) (UniProt P17861). The experiment is described as follows: ATG_Xbp1_CIS: Attagene CIS-FACTORIAL HepG2 Assay for human X-box Binding Protein 1 (XBP1) (AID 2282972). Particulars: HepG2 XBP1 cis-element reporter, Attagene multiplex; actives raise or lower the signal. In a few lines:
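Human hepatoma HepG2, cis-element reporter system, 24 h treatment; mRNA quantified by RT-PCR/CE fluorescence; fit relative to DMSO.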

Experiment [15] can be described thus: ATG_GAL4_TRANS: Attagene TRANS-FACTORIAL HepG2 Assay for GAL4 (Internal Marker) (AID 2282976; active means hit-call score of the fitted dose curve at least 0.9, where 1 is the maximum). Particulars: HepG2 Attagene TRANS GAL4 internal marker reporter. The method, boiled down: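 First, HepG2 cells were transfected with reporter units under GAL4-UAS control. Next, they were treated with chemical for 24 h. Finally, RNA was reverse-transcribed, PCR-amplified, FAM-labelled and resolved by capillary electrophoresis, with induction scored against DMSO.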

Experiment [16] can be described thus: ATG_VDRE_CIS: Attagene CIS-FACTORIAL HepG2 Assay for human Vitamin D Receptor Element (VDRE) (AID 2282968). Particulars: HepG2 VDRE cis-reporter transcription, actives raise or lower the signal. The method, boiled down: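 Measures endogenous factor activity through cis-element-driven reporter transcripts in transiently transfected HepG2. Cells are treated 24 h; reporter mRNA is quantified by RT-PCR and capillary electrophoresis; fitting is bidirectional.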

The nature of experiment [17]: ATG_PPRE_CIS: Attagene CIS-FACTORIAL HepG2 Assay for human Peroxisome Proliferator-activated Response Element (PPRE) (AID 2282958). Particulars: HepG2 PPRE cis-element reporter, Attagene transcription factor profiling; actives raise or lower the signal. The method, boiled down: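 PPRE activity in HepG2: transient cis-reporter transfection, 24 h compound incubation, reporter mRNA by RT-PCR and CE fluorescence; gain/loss fitted against DMSO.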

Experiment [18] can be described thus: ATG_M_19_TRANS: Attagene TRANS-FACTORIAL HepG2 Assay for M19 Transcription Factor (Internal Marker) (AID 2282974; active means hit-call score of the fitted dose curve at least 0.9, where 1 is the maximum). Particulars: HepG2 Attagene TRANS-FACTORIAL M19 internal marker reporter. In a few lines: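 Transfected HepG2 (GAL4-UAS MRTUs), 24 h compound, TriZol RNA, DNase-treated RT, reporter PCR, FAM label, HpaI digest, CE fluorescence; gain vs DMSO.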

In experiment [19] the target is Steroid hormone receptor ERR1 (Homo sapiens) (UniProt P11474). The experiment can be described thus: ATG_ERRa_TRANS: Attagene TRANS-FACTORIAL HepG2 Assay for human Estrogen-Related Receptor alpha (ERRa) (AID 2282971; active means hit-call score of the fitted dose curve at least 0.9, where 1 is the maximum). Particulars: HepG2 Attagene TRANS reporter, ERRa transactivation. The method, boiled down: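 Reporter transcript induction was quantified by RT-PCR and capillary electrophoresis of FAM-labelled, HpaI-cut products after 24 h treatment of HepG2 cells carrying transiently transfected GAL4-UAS reporter units and an exogenous ERRa-Gal4 fusion; activity scored as increase over DMSO.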

The target of experiment [20] is Estrogen-related receptor gamma (Homo sapiens) (UniProt P62508). The experiment is described as follows: ATG_ERRg_TRANS: Attagene TRANS-FACTORIAL HepG2 Assay for human Estrogen-Related Receptor gamma (ERRg) (AID 2282977; active means hit-call score of the fitted dose curve at least 0.9, where 1 is the maximum;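 further: hits increase reporter signal over DMSO so potencies reflect activators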). Particulars: HepG2 Attagene TRANS reporter, ERRg transactivation. The method, boiled down: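 Readout: fluorescent reporter-mRNA fragments resolved by capillary electrophoresis after RT-PCR and HpaI cut. Cells: transiently transfected HepG2 carrying GAL4-UAS reporters driven by exogenous NR-Gal4 chimeras, dosed 24 h. Activity fitted upward relative to DMSO baseline.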

The results in this text go back to PubChem BioAssay (EPA / NIEHS).

Inconclusive results are not listed. Activity calls are given as the source filed them. How the source made its calls, unless noted: active means hit-call score of the fitted dose curve at least 0.9, where 1 is the maximum; inactive means score below 0.9.

Sequence of Paired box protein Pax-6 (Homo sapiens) (P26367 whole entry, looked up): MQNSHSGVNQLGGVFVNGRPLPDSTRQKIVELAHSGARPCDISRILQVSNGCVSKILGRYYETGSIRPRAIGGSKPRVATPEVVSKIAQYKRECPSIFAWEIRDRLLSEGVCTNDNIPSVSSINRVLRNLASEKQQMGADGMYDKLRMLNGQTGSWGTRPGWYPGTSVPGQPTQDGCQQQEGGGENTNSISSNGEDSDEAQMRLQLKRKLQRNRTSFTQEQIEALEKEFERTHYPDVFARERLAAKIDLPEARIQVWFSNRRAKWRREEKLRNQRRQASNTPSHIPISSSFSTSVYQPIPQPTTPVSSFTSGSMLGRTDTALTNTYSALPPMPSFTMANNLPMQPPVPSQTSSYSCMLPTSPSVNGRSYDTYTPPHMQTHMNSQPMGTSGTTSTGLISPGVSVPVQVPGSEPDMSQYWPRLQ
Sequence of Signal transducer and activator of transcription 3 (Homo sapiens) (P40763 whole entry, looked up): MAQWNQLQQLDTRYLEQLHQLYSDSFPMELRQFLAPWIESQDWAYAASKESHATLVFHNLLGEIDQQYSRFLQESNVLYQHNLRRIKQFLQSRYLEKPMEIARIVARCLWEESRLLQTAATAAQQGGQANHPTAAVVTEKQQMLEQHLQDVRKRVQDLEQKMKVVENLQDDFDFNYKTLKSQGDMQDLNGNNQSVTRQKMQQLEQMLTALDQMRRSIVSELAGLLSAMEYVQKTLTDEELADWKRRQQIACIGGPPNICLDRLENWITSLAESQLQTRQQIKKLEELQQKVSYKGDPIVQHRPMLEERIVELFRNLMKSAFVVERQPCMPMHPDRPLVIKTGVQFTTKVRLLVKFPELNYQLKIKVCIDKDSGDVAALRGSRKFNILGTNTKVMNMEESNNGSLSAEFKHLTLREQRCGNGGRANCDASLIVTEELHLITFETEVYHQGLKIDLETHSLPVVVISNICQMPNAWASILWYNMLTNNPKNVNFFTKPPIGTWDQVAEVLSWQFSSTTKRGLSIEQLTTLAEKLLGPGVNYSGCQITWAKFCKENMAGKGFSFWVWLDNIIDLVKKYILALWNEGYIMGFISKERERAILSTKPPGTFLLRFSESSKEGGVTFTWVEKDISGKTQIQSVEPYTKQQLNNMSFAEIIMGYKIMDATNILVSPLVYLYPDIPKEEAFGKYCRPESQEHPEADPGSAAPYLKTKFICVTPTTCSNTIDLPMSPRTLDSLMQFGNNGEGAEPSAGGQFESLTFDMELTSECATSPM
Sequence of Transcription factor Sp1 (Homo sapiens) (P08047 whole entry, looked up, the tested form may be a part): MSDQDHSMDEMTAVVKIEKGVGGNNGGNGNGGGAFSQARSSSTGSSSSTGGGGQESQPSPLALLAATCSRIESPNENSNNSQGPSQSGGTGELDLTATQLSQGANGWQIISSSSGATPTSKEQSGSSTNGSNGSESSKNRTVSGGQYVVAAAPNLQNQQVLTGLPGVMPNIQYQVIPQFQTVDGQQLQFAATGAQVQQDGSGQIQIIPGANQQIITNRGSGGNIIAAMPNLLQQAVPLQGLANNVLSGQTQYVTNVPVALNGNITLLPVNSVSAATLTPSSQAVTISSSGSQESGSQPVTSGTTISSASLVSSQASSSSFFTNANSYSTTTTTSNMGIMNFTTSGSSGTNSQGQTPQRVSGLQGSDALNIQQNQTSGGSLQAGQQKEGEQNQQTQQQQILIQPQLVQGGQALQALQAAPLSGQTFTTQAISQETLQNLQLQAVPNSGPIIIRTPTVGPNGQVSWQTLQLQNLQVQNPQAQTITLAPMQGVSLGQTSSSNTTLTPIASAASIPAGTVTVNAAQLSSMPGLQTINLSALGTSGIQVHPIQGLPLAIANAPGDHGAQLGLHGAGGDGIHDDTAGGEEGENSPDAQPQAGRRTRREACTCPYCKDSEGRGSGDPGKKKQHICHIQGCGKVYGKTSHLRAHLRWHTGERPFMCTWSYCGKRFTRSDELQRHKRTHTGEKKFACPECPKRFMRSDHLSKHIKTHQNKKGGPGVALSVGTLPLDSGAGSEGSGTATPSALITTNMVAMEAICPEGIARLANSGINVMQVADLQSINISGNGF
Sequence of Estrogen receptor (Homo sapiens) (P03372 whole entry, looked up, the tested form may be a part): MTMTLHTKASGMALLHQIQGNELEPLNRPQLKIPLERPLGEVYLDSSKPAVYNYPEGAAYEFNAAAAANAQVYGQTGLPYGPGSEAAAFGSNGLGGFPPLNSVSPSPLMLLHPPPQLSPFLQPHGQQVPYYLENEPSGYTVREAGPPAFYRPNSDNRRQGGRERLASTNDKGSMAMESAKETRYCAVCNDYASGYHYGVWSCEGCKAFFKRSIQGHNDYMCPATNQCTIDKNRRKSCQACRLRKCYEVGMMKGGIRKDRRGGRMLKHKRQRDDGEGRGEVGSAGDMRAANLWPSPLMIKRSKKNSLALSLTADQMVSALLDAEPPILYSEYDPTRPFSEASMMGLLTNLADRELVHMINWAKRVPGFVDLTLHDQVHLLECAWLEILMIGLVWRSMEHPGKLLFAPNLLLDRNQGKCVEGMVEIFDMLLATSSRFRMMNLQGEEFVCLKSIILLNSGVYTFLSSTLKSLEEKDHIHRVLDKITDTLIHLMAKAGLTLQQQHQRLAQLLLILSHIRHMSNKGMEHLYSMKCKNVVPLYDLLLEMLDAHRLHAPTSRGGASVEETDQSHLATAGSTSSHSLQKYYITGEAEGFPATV
Sequence of X-box-binding protein 1 (Homo sapiens) (P17861 whole entry, looked up): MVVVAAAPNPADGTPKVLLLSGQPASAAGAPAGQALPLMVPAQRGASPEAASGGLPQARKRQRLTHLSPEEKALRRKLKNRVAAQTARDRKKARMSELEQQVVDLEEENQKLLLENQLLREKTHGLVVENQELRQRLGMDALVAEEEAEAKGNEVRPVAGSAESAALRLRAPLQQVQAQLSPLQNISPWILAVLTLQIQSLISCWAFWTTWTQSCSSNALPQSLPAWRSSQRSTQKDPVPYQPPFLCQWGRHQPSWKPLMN
Sequence of Steroid hormone receptor ERR1 (Homo sapiens) (P11474 whole entry, looked up, the tested form may be a part): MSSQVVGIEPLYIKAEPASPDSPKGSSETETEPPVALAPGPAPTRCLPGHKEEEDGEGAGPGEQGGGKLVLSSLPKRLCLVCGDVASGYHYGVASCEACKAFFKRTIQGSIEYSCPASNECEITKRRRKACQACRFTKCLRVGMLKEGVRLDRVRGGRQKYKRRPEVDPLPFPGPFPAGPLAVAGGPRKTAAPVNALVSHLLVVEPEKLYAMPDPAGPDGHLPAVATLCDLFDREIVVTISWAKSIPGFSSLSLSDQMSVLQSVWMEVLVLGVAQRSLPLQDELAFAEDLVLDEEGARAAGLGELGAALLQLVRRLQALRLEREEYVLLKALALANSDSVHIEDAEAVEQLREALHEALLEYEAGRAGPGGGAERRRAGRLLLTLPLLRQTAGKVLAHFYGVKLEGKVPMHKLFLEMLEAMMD
Sequence of Nuclear receptor subfamily 1 group I member 3 (Homo sapiens) (Q14994 whole entry, looked up, the tested form may be a part): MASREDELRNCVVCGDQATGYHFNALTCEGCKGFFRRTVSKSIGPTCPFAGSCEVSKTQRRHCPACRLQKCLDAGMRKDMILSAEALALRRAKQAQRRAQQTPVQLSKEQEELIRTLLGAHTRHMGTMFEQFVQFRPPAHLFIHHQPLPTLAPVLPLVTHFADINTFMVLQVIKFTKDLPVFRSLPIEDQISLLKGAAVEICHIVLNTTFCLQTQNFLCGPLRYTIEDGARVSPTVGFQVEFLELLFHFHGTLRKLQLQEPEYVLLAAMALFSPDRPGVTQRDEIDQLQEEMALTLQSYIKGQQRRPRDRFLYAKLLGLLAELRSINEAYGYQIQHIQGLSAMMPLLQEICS
Sequence of Estrogen-related receptor gamma (Homo sapiens) (P62508 whole entry, looked up, the tested form may be a part): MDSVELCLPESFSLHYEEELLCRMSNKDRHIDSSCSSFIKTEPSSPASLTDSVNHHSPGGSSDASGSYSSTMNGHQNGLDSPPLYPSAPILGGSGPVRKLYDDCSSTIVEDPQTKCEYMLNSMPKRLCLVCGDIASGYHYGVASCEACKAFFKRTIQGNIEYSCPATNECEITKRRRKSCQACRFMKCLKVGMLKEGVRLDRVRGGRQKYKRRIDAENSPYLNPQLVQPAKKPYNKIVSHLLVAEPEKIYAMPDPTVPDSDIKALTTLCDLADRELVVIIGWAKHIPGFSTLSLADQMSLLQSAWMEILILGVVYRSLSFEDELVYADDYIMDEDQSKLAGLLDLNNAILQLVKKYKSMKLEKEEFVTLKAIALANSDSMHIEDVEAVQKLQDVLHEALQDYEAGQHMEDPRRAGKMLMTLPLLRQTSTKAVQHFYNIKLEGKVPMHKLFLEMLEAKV

For `CC(=O)Nc1nnc(S(N)(=O)=O)s1`, the outcome in experiment [1], in [2], in experiment [3], in experiment [4], in [5] and in experiment [6] was inactive. In addition, the outcome in [7], in [8], in experiment [9], in experiment [10], in experiment [11] and in [12] was inactive. In addition, the call in [13], in experiment [14] and in [15] was inactive.
By AC50 is commonly meant the concentration giving half of the maximal activity seen. Regarding `COc1c2ccoc2cc2oc(=O)ccc12`, the compound was classed as inactive in experiment [1], in experiment [3], in experiment [4], in experiment [5], in experiment [6] and in experiment [7]. For the same compound, the outcome in experiment [8], in experiment [9], in [10], in experiment [11], in experiment [16] and in [13] was inactive. Besides, in [14], the outcome was inactive. Further, in experiment [2], the AC50 is 26.9 µM (active).
For `CC(C)(C)C1CCCCC1=O` (configuration not stated), the compound was classed as inactive in experiment [1], in [3], in experiment [4], in experiment [5], in [6] and in experiment [7]. The result in experiment [8], in [9], in experiment [10], in experiment [11], in [13] and in experiment [14] was inactive. Also, the compound was called inactive in experiment [15]. Further, the AC50 in [2] is 76.6 µM (active).
Take `C=C1[C@H]2CC[C@@H]3[C@H]2C(C)(C)CCC[C@]13C`: the compound was called inactive in experiment [1], in experiment [17], in experiment [4], in experiment [5], in experiment [6] and in [7]. Further, the outcome in experiment [8], in experiment [9], in [10], in experiment [11], in [12] and in experiment [14] was inactive. For the same compound, the outcome in [18] was inactive. In addition, the figures for the AC50 in experiment [2] and in experiment [13] were 5.34 µM (active) and 18.9 µM (active), respectively.
`OCCc1ccncc1`: the compound was called inactive in [1], in experiment [2], in experiment [3], in [4], in experiment [5] and in [6]. In addition, the compound was classed as inactive in [7], in experiment [8], in experiment [9], in experiment [10], in experiment [11] and in experiment [13]. Also, the compound was classed as inactive in [19], in [14] and in experiment [15].
In the case of `CCCCCCCCc1ccc(Nc2ccc(CCCCCCCC)cc2)cc1`, the outcome in experiment [1], in [17], in experiment [5], in experiment [8], in experiment [9] and in experiment [10] was inactive. In addition, the compound was called inactive in [11], in experiment [13], in [19], in experiment [14], in experiment [18] and in experiment [20]. The AC50 was 6.3 µM (active) in [2] and 19.8 µM (active) in experiment [16].
